Rows were chosen to be rich in hits. Some 2.1% of all compounds tested hit in one or more screens of this group.
aSyn rescue – alpha-synuclein toxicity inhibition in yeast. 0.14% of 370,000 active. Potency, µM (top dose mostly 46.1 µM), hits mostly activators. AID 652106. Yeast expressing alpha-synuclein, growth rescue, BacTiter-Glo, 24 h; also: nearly all actives have a fitted effect of over 65% in size
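Rescue of yeast growth: cells expressing toxic alpha-synuclein, induced in galactose at OD600 0.02, incubated with compound 24 h at 30 C. ATP luminescence quantified growth; inhibitors of toxicity appear as activators.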
FUS suppressor – suppressors of FUS proteinopathy in yeast | S. cerevisiae FUS-expressing, growth rescue, OD600, 24 h | Potency, µM (highest dose often 76.6 µM), actives largely listed as activators | 0.24% of 390,000 active; also: nearly all actives have a fitted effect of over 55% in size
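Compound concentration series was pinned onto galactose-induced FUS-expressing yeast seeded at OD 0.005. Plates sat 24hr at 30C; absorbance at 600 nm gave growth. DMSO served as background control.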
TDP-43 yeast inh – rescues yeast growth from TDP-43 toxicity. TDP-43 expressing yeast growth rescue, BacTiter-Glo, 24 h. Potency, µM (highest dose often 46.1 µM), most hits filed as activators. 1.8% of 410,000 active. AID 652104; also: nearly all actives have a fitted effect of over 50% in size
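Galactose-induced TDP-43 yeast, OD600=0.02, compound pinned; 24 hr, 30 deg C; BacTiter-Glo luminescence for growth. Inhibitors of TDP-43 toxicity read as activators.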
Abeta yeast res – A-beta toxicity reversal in yeast; Potency, µM (series often up to 46.1 µM), actives largely listed as activators; 0.063% of 410,000 active; yeast expressing A-beta42, growth rescue, OD600, 48 h; response scale: 0% DMSO, 100% iron-clioquinol control; also: nearly all actives have a fitted effect of over 55% in size
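Yeast growth medium received pinned compounds, then yeast cells expressing toxic A-beta were added; plates incubated at 30 C for 48 hr. Growth read as absorbance at 600 nm, normalized to DMSO and equimolar FeCl3 plus clioquinol controls.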
Large screens that a line does not name were inactive. Calls follow the shape of the dose curve; as a rule, active = well fitted curve in the direction sought with a large enough effect; inconclusive = small, poorly fitted or top-dose-only effect, or another doubt; inactive = no such curve, though single readings can be large; an effect the other way counts as inactive or inconclusive.

C#CCN1C(=O)[C@@](O)(c2cccn2C)c2cc(F)ccc21	none (no result: aSyn rescue, TDP-43 yeast inh, Abeta yeast res)
O=C(O)c1ccc(N2CCN(C(c3ccccc3)c3ccccc3)CC2)c([N+](=O)[O-])c1	TDP-43 yeast inh 11µM
CC(=O)c1cccc(-c2ccnc3c2CC(C(=O)Nc2ccc4c(c2)OCO4)O3)c1 (stereo not given)	FUS suppressor inconclusive, TDP-43 yeast inh 25µM
O=C1C=C(c2cc(Cl)cc(Cl)c2)C[C@@H](c2ccc(F)cc2)C1	TDP-43 yeast inh inconclusive
COc1cccc(/C=C/C(=O)Nc2ccccc2N2CCOCC2)c1	TDP-43 yeast inh 22.4µM
C[C@@H]1CCCCO[C@@H](CN(C)Cc2ccc(Cl)c(Cl)c2)[C@@H](C)CN([C@H](C)CO)C(=O)c2cc(NC(=O)Nc3ccccc3)ccc2O1	FUS suppressor 28.2µM
COc1ccc(-c2nnn(CC(=O)N(CC(=O)NC3CCCC3)Cc3cccs3)n2)cc1OC	FUS suppressor inconclusive
COc1ccc(NC(=O)/C(Cl)=C(/Cl)S(=O)(=O)Cc2ccccc2)cn1	TDP-43 yeast inh 3.2µM
CCC(CC)NC(=O)O[C@H]1CC[C@@]23CCCN2C(=O)CCC[C@H]3[C@H]1C	none (no result: aSyn rescue, TDP-43 yeast inh, Abeta yeast res)
S=C(NCc1ccc(Cl)cc1)OC1CCC12CCC(c1ccccc1)CC2 (stereo not given)	none (no result: aSyn rescue, TDP-43 yeast inh, Abeta yeast res)
O=C(CSCc1ccccc1Cl)N1CCN(c2ccc(Cl)cc2)CC1	FUS suppressor inconclusive, TDP-43 yeast inh 16µM (no result: aSyn rescue)
Cc1ccc(-n2c(C)nc3c(cnn3-c3ccccc3Cl)c2=O)cc1C	TDP-43 yeast inh 11µM
S=C(c1ccc(-c2cc(Cl)ccc2Cl)o1)N1CCCCC1	none (no result: FUS suppressor)
CCOC(=O)C1CCN(C(=O)CCc2c(C)nc3cc(-c4ccccc4)nn3c2C)CC1	TDP-43 yeast inh 17.8µM
COc1ccc(-c2cn[nH]c2-c2ccc(OC)cc2O)cc1	aSyn rescue 22µM, TDP-43 yeast inh 25µM, Abeta yeast res inconclusive
CCc1cccc(C)c1NC(=O)CN1CCN(S(=O)(=O)c2ccc(C(C)(C)C)cc2)CC1	FUS suppressor 35µM
CC(=O)Nc1cccc(-c2csc(Nc3ccc(Cl)cn3)n2)c1	TDP-43 yeast inh 22µM
CCOC(=O)c1sc(=S)n(-c2cc(OC)ccc2OC)c1N	none
O=C(CSc1nnc(-c2ccc(Cl)cc2)n1C1CCCCC1)NN=Cc1c(O)ccc2ccccc12	none (no result: aSyn rescue, TDP-43 yeast inh, Abeta yeast res)
O=C(OCc1cn(Cc2ccc(F)cc2F)nn1)N1CCCC1	none (no result: aSyn rescue, TDP-43 yeast inh, Abeta yeast res)
Cc1ccc(-c2nc3ccc(Br)cn3c2Cc2cccc(Cl)c2)cc1	TDP-43 yeast inh 28.2µM
COc1ccccc1-c1cc(C(=O)N2CCN(c3ccccc3)CC2)no1	FUS suppressor inconclusive, TDP-43 yeast inh 17.8µM
COc1ccc(-c2csc(Nc3cc(C)ccn3)n2)cc1OC	TDP-43 yeast inh 14µM
O=C(NCCc1ccccc1)c1ccc(Cl)cc1[N+](=O)[O-]	TDP-43 yeast inh 11µM
Cc1c(CCNC=O)cc(C)c2c3c(oc12)CCCC3	TDP-43 yeast inh 16µM (no result: FUS suppressor)
COc1ccc(NC(=O)N(C)C[C@H]2Oc3c(NC(=O)c4nc5ccccc5s4)cccc3C(=O)N([C@@H](C)CO)C[C@H]2C)cc1	FUS suppressor 16µM
O=c1c2ccc(F)cc2nc2sc(Nc3ccc4c(c3)CCC4)nn12	none (no result: aSyn rescue, TDP-43 yeast inh, Abeta yeast res)
Cc1c(C(C)(C)O)[nH]c2cc(C(F)(F)F)ccc12	TDP-43 yeast inh inconclusive, Abeta yeast res inconclusive
O=C(CC1C=CCC1)OCCN1CCN(C2CN(Cc3cn(Cc4ccccc4Cl)nn3)S(=O)(=O)C2)CC1 (stereo not given)	none (no result: aSyn rescue, TDP-43 yeast inh, Abeta yeast res)
Cn1c(-c2ccccc2)cc2ccccc21	none
Cc1ccc(-n2c(CCC(=O)O)ccc2-c2cccs2)cc1C	none
O=S(=O)(Nc1nc2ccccc2nc1Cl)c1ccc(F)cc1	Abeta yeast res inconclusive
COC(=O)c1ccc2nc(-c3ccc(C)cc3)c(Cc3cccc(Cl)c3)n2c1	TDP-43 yeast inh 22µM
CCN(CC)c1ccc(C(=O)NCc2ccc3c(c2)CCN3C(=O)c2ccc(F)cc2)cc1	none (no result: aSyn rescue)
CCCCCn1c(CCCNC(=O)c2cccc(C)c2)nc2ccccc21	FUS suppressor inconclusive, TDP-43 yeast inh 35µM (no result: aSyn rescue)
COc1cnc(-c2ccccn2)nc1Sc1ccccc1Cl	TDP-43 yeast inh inconclusive, Abeta yeast res 11µM
S=C(NCCCc1cnc[nH]1)NCCCN(Cc1ccc(Cl)cc1)c1ncc(Br)cn1	none (no result: FUS suppressor, TDP-43 yeast inh, Abeta yeast res)
Cc1ccc(NCc2cccn2-c2nnc(N3CCC(C(=O)NCCc4ccc(Cl)cc4)CC3)s2)cc1	FUS suppressor inconclusive, TDP-43 yeast inh 35µM, Abeta yeast res inconclusive (no result: aSyn rescue)
CC1(C(=O)NC2CCCC2)CCN1C(=O)Cc1ccc(-c2ccccc2)cc1 (stereo not given)	aSyn rescue inconclusive, TDP-43 yeast inh inconclusive
O=C(CCS(=O)(=O)c1nc(-c2cccs2)cc(C(F)(F)F)n1)Nc1cc(Br)ccc1O	aSyn rescue inconclusive, TDP-43 yeast inh 18µM
Cc1cccc(NC(=S)N2CCCCC2)c1	Abeta yeast res inconclusive (no result: FUS suppressor)
COc1ccc2sc(N(Cc3cccnc3)C(=O)COc3ccccc3)nc2c1	none (no result: aSyn rescue)
COc1ccc(/C=C/C(=O)c2ccc(C)c([N+](=O)[O-])c2)cc1O	TDP-43 yeast inh 22µM (no result: FUS suppressor)
O=C(c1cc(Cl)cc(Cl)c1)N1CCC(Oc2cccnc2)CC1	none (no result: aSyn rescue, TDP-43 yeast inh, Abeta yeast res)
CC(c1c[nH]c2ccccc12)c1cn(C)c2ccccc12 (stereo not given)	none (no result: aSyn rescue, TDP-43 yeast inh, Abeta yeast res)
O=C(OCC(=O)C12CC3CC(CC(C3)C1)C2)c1ccc(O)cc1	TDP-43 yeast inh 11µM
O=C(C1CC1)N1CCc2cc(Br)cc(S(=O)(=O)Nc3ccc(C(F)(F)F)cc3)c21	none (no result: aSyn rescue)
COc1ccc(/C=N/NC(=O)C[n+]2ccccc2)c(OC)c1OC	aSyn rescue 22µM
CCNC(=O)N1c2ccc(OC)cc2C(C)=CC1(C)C	TDP-43 yeast inh 13µM
CC(C)(C)OC(=O)N1CCc2onc(-c3ccc(Br)cc3)c2C1=O	TDP-43 yeast inh inconclusive
CC(C)c1ccc(NC(=O)C2Cc3c(-c4ccco4)ccnc3O2)cc1 (stereo not given)	aSyn rescue inconclusive, TDP-43 yeast inh 35µM
Cc1ccc(OCCn2cnc3cc([N+](=O)[O-])ccc3c2=O)cc1	TDP-43 yeast inh 10µM
CSc1nc(NCCOCCO)c2sc3nc(-c4ccco4)c4c(c3c2n1)CCC4	FUS suppressor inconclusive
CCOC(=O)[C@]12CCCC3=C1N(CCC3)C(=O)[C@@H](CC(=O)N1CCCCC1)C2	none (no result: aSyn rescue, TDP-43 yeast inh, Abeta yeast res)
Cc1cc(Nc2ccccc2C)n2nc(Cc3ccc(Cl)cc3)nc2n1	TDP-43 yeast inh 18µM (no result: aSyn rescue)
CCOC(=O)Cc1csc(NC(=O)COc2ccc(C)cc2)n1	TDP-43 yeast inh 11µM, Abeta yeast res inconclusive
CCOc1ccc(/C=C/C2=Cc3c(sc(NC(=O)CSc4n[nH]c(N)n4)c3C#N)C(C)(C)C2)cc1	FUS suppressor 8.91µM
COc1cc2nc(N(C)C)nc(NC3CCN(C)CC3)c2cc1OC	none (no result: FUS suppressor, TDP-43 yeast inh, Abeta yeast res)
